DT40 TDP1 no CPT: qHTS for Inhibitors of human tyrosyl-DNA phosphodiesterase 1 (TDP1): qHTS in cells in absence of CPT | Potency, µM (top dose mostly 46.2 µM), inactives show top-dose activity change, negative = growth inhibition, most hits filed as inhibitors | AID 686978, 2013 | DT40 Tdp1-/- hTDP1 cells, no CPT, ATP luminescence, 48 h | 420,000 tested, 15% active; also: potency is read from the fitted curve at half-maximal effect; nearly all actives have a fitted effect of over 55% in size
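Luminescent ATP content (CellTiter-Glo) served as the growth readout. Knockout chicken DT40 cells expressing human TDP1 were exposed to compounds without camptothecin for a minimum 48 hr at 37 °C.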
IL-1B inflam inh: qHTS for Inhibitors of Inflammasome Signaling: IL-1-beta AlphaLISA Primary Screen | activity change, % at 57.5 µM | AID 743279, 2014 | THP-1 LPS/ATP IL-1B secretion, AlphaLISA, 16 h; active compounds read low | 360,000 tested, 4.7% active; in the data active = activity change below about -50%; inconclusive = mostly about -30% to -49%
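THP-1 cells pretreated 1 hr with compounds (up to 57.5 uM final), then stimulated with LPS (250 ng/mL final) plus ATP (1.25 mM final); secreted IL-1B measured by AlphaLISA after 16 hr, decreased signal indicating inhibition.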
TDP1 cell CPT: qHTS for Inhibitors of human tyrosyl-DNA phosphodiesterase 1 (TDP1): qHTS in cells in presence of CPT. chicken DT40 Tdp1-/-;hTDP1 cells + 20 nM CPT, ATP luminescence, 48 h. Potency, µM (doses to about 46.2 µM), for the others: at the highest dose activity change, negative = growth inhibition, most hits filed as inhibitors. 420,000 tested, 12% active. AID 686979, 2013; also: potency is read from the fitted curve at half-maximal effect; nearly all actives have a fitted effect of over 55% in size
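Chicken DT40 Tdp1-/- cells complemented with human TDP1, 400 cells/well, exposed to compounds plus 20 nM camptothecin for at least 48 h at 37 C; viability read as ATP content by CellTiter-Glo luminescence.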
HT1080NT lethal: qHTS for induction of synthetic lethality in tumor cells producing 2HG: qHTS for the HT-1080-NT fibrosarcoma cell line | HT-1080-NT fibrosarcoma viability, CellTiter-Glo ATP luminescence, 48 h | Potency, µM (top dose mostly 46.1 µM), for inactives: top-dose activity, negative = less viability, actives largely listed as cytotoxic | 360,000 tested, 1.6% active | AID 686970, 2013;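 also: NT is the 2HG producing partner of a matched IDH1 knockdown line; potency is read from the fitted curve at half-maximal effect; 0% = DMSO-treated cells and -100% = media-only wells without cells; nearly all actives have a fitted effect of over 55% in size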
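Viability of the 2HG-overproducing fibrosarcoma line after 48 hours of compound exposure at 37 degrees C was determined by luminescence with CellTiter-Glo, and concentration-effect curves were then fitted and categorized.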
HT1080 IDH1KD tx: qHTS for induction of synthetic lethality in tumor cells producing 2HG: qHTS for the HT-1080-IDH1KD cell line. HT-1080 IDH1 knockdown viability, ATP luminescence, 48 h. Potency, µM (doses to about 46.1 µM), inactives show at the top dose activity, negative = toxicity, actives largely listed as cytotoxic. 360,000 tested, 2% active;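 also: potency is read from the fitted curve at half-maximal effect; 0% = DMSO wells and -100% = cell-free medium wells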
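Knockdown cells (IDH1KD HT-1080) received compounds 2 h after plating at 750 cells/well and were kept 48 h at 37 °C in 5% FBS RPMI. A CellTiter-Glo luminescence read gave % activity for curve fitting.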
Starred values were filed as active, the others as inactive; ? = inconclusive; nt = no result given; [ ] = remark or other dose. An excerpt weighted towards active compounds, which were near 19% of everything screened. Unless noted, calls follow the shape of the dose curve; as a rule, active = well fitted curve in the direction sought with a large enough effect; inconclusive = small, poorly fitted or top-dose-only effect, or another doubt; inactive = no such curve, though single readings can be large; an effect the other way counts as inactive or inconclusive. Unless noted, % is scaled to controls: 0 for no effect and ±100 for the full control effect.

SMILES	DT40 TDP1 no CPT	IL-1B inflam inh	TDP1 cell CPT	HT1080NT lethal	HT1080 IDH1KD tx
O=C(C1CCCCC1)N1C[C@H](O)[C@@H](n2cc(-c3ccc(F)cc3)nn2)C[C@@H]1c1ccccc1	?	-24	?	15%	13%
COc1ccc(CN2CC(=O)N(c3cc(Cl)ccc3OC)C2=S)cc1OC	?	3	?	-20%	-10%
O=C(C1=C[C@H](c2ccc(Br)cc2)C[C@H](OCCCCO)O1)N1CCN(Cc2ccccc2)CC1	?	0	23µM*	?	-2%
Cc1ccc(NC(=O)/C(C#N)=C/c2ccc(C)o2)cc1	-17%	nt	-7%	nt	nt
O=C(COc1ccc(C(=S)N2CCOCC2)cc1)N1CCOCC1	4%	17	1%	-8%	-5%
Cc1ccc(NC(=O)CSc2nnc(-c3ccc(Br)cc3)o2)c(C)c1	-53%	nt	?	nt	nt
COc1ccc(NC(=S)N(CCCN2CCCC2)Cc2cccn2Cc2ccc(Cl)cc2)cc1Cl	21µM*	-52*	15µM*	?	?
Cc1ccc(C(=O)OCC(=O)NC2CCCC(C)C2C)cc1S(=O)(=O)N1CCCCC1 (stereo unspecified)	?	9	21µM*	-18%[9.24 µM]	-3%
O=C(COc1ccc2ccc(=O)oc2c1)Nc1ccc(N2CCCCC2)cc1	18µM*	-20	?	1%	5%
Cc1cccc(Nc2nn3c(=O)c4cc5c(cc4nc3s2)OCO5)c1	2%	nt	0%	nt	nt
O=C(COc1ccc(Br)cc1Cl)NC1CCCCC1	?	-7	-12%	8%	18%
CC(C)Cn1c(N)c(C(=O)COC(=O)c2cccn2C)c(=O)n(C)c1=O	16µM*	-21	15µM*	1%	0%
Cc1nn(-c2ccccc2)c(OC(=O)C(C)C)c1Sc1ccc(Cl)cc1	10µM*	nt	?	nt	nt
COc1ccc(CCNC(=O)c2ccc3c(c2)N(Cc2cccc(C)c2)C(=O)c2ccccc2S3(=O)=O)cc1OC	12µM*	nt	8.2µM*	nt	nt
CCOC(=O)N1CCN(CC(O)COc2ccccc2C(C)CC)CC1 (stereo unspecified)	-8%	-2	-4%	12%	2%[9.24 µM]
CC(=C(CCOP(=O)(O)O)SC(=O)c1ccccc1)N(C=O)Cc1cnc(C)nc1N	-1%	nt	-18%	nt	nt
N#CC(NC(=O)OCc1ccccc1)c1ccccc1 (stereo unspecified)	0%	-21	-27%	-2%	9%
c1ccc(Sc2ccncc2)cc1	3%	-25	1%	1%	5%
c1ccc(-c2cn(C[C@H]3CC[C@@H]([C@@H]4CC[C@H](Cn5cc(-c6ccccn6)nn5)O4)O3)nn2)nc1	-24%	3	-28%	5%	1%
Cc1cc(OCCOCCNCc2ccccc2)ccc1C(C)C	12µM*	-63*	18µM*	-26%	-19%
Cc1ccccc1Nc1nc(-c2cccnc2)nc2ccccc12	21µM*	-14	?	7%	4%
O=C(C1CCCCC1)N1C[C@H](n2cc(-c3ccc(F)cc3)nn2)[C@@H](O)C[C@@H]1c1ccc(Cl)cc1	16µM*	-56*	?	?	?
COc1ccc(-c2nn(-c3ccccc3)cc2C=O)cc1[N+](=O)[O-]	-10%	-84*	-14%	17%	-2%
COc1ccc(/C=N/NC(=O)c2ccn[nH]2)cc1COc1ccc(Cl)cc1Cl	?	-79*	?	?	3%[9.24 µM]

Compound activity as filed in PubChem.
